Reference: paper PMC5540273 (PLoS ONE, 2017)

How the values were obtained:
Conditions in all cases: concentration: 1 μM, replicates: in singlicate; n = 1
[1] = system: CHEK2
[2] = system: CIT
[3] = system: CLK1
[4] = system: CLK2
[5] = system: CLK3
[6] = system: CLK4
[7] = system: CSF1R-autoinhibited
[8] = system: CSF1R
[9] = system: CSK
[10] = system: CSNK1A1L
[11] = system: CSNK1A1
[12] = system: CSNK1D
[13] = system: CSNK1E
[14] = system: CSNK1G1
[15] = system: CSNK1G2
[16] = system: CSNK1G3
[17] = system: CSNK2A1
[18] = system: CSNK2A2
[19] = system: T1, CTK
T1 construct: gene MATK

[20] = system: DAPK1
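Also: KINOMEscan kinase panel screen.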

SMILES | %Inh [1] [%] | %Inh [2] [%] | %Inh [3] [%] | %Inh [4] [%] | %Inh [5] [%] | %Inh [6] [%] | %Inh [7] [%] | %Inh [8] [%] | %Inh [9] [%] | %Inh [10] [%] | %Inh [11] [%] | %Inh [12] [%] | %Inh [13] [%] | %Inh [14] [%] | %Inh [15] [%] | %Inh [16] [%] | %Inh [17] [%] | %Inh [18] [%] | %Inh [19] [%] | %Inh [20] [%]
Cl.O=C(Nc1cccc(-c2nn3ncccc3c2-c2ccnc(Nc3cccnc3)n2)c1)c1c(F)cccc1F [GSK312879] | 0 | 30 | 19 | 3 | 0 | 12 | 0 | 17 | 18 | 4 | 0 | 15 | 24 | 8 | 0 | 15 | 1 | 0 | 25 | 2
Cl.c1ccc(-c2n[nH]cc2-c2ccnc(-c3ccc(CN4CCOCC4)cc3)c2)nc1 [GW776245] | 0 | 10 | 0 | 10 | 0 | 0 | 0 | 0 | 10 | 1 | 61 | 58 | 37 | 16 | 36 | 0 | 0 | 0 | 0 | 13
CN1C(=O)C(Nc2ccc(Cl)c(C(=O)O)c2)=C(c2ccc(Cl)cc2)C1=O [SB-404290] | 0 | 0 | 18 | 7 | 25 | 2 | 0 | 3 | 0 | 15 | 0 | 0 | 38 | 0 | 0 | 15 | 18 | 7 | 0 | 0
Cn1ccc2ncnc(Oc3cccc(C(=O)Nc4ccccc4)c3)c21 | 0 | 8 | 9 | 0 | 0 | 18 | 9 | 6 | 14 | 2 | 0 | 0 | 1 | 0 | 0 | 2 | 25 | 11 | 17 | 20
O=C(Nc1n[nH]c2nc(-c3nccs3)c(Br)cc12)C1CCCC1 [SB-742609] | 0 | 36 | 22 | 0 | 4 | 0 | 0 | 3 | 0 | 6 | 25 | 42 | 11 | 0 | 0 | 22 | 0 | 0 | 0 | 0
CC1=C(C(=O)Nc2cc3cn[nH]c3cc2F)C(c2ccc(C(F)(F)F)cc2)CC(=O)N1 (stereo not drawn) [GSK429286] | 0 | 5 | 14 | 0 | 37 | 0 | 0 | 7 | 0 | 7 | 0 | 10 | 25 | 7 | 0 | 12 | 18 | 0 | 0 | 9
COc1ccc2nc(-c3cccc(C)n3)nc(Nc3ccncc3)c2c1 [GSK204919] | 0 | 73 | 18 | 0 | 2 | 26 | 0 | 3 | 0 | 5 | 31 | 49 | 64 | 0 | 0 | 7 | 4 | 0 | 0 | 0
Cc1c(Cn2ccn3c(=O)cc(N4CCOCC4)nc23)cccc1C(F)(F)F [GSK2289044] | 0 | 22 | 33 | 54 | 20 | 33 | 0 | 9 | 0 | 0 | 33 | 6 | 25 | 19 | 5 | 18 | 0 | 3 | 0 | 13
CC(=O)Nc1nc2cnc(Nc3cc(NC(=O)c4cccc(CCC#N)c4)ccc3C)nc2s1 | 0 | 34 | 0 | 3 | 0 | 12 | 0 | 90.9 | 0 | 0 | 23 | 3 | 0 | 2 | 7 | 0 | 0 | 9 | 0 | 0
O=C(Nc1n[nH]c2nc(-c3nccs3)c(Br)cc12)C1CC1 [SB-742251] | 0 | 3 | 1 | 0 | 11 | 0 | 17 | 0 | 0 | 19 | 0 | 21 | 14 | 13 | 0 | 0 | 0 | 36 | 15 | 0
CCCc1ccc(S(=O)(=O)NC2CCN(c3ccnc(Nc4ccc(F)cc4)n3)C2)cc1 (stereo not drawn) [GSK1379715] | 0 | 0 | 12 | 0 | 10 | 0 | 0 | 0 | 0 | 0 | 0 | 0 | 25 | 2 | 0 | 2 | 0 | 0 | 0 | 0
CCn1c(-c2cccnc2O)nc2cnccc21 [SB-736715] | 0 | 0 | 10 | 0 | 0 | 0 | 2 | 0 | 0 | 84 | 16 | 0 | 0 | 0 | 0 | 0 | 0 | 0 | 3 | 0
O=C(Nc1ccccc1)Nc1cccc(Oc2ccc3nccn3n2)c1 | 1 | 100 | 6 | 0 | 0 | 0 | 0 | 99.6 | 0 | 59 | 0 | 0 | 0 | 0 | 0 | 2 | 0 | 0 | 0 | 10
Cc1ccc(NC(=O)Nc2cccc(Cl)c2)cc1-c1ccc(C(=O)Nc2ccncc2)cc1 [GSK1398468] | 0 | 86 | 30 | 0 | 12 | 5 | 12 | 78 | 0 | 15 | 0 | 57 | 19 | 2 | 0 | 25 | 0 | 0 | 0 | 3
Cc1cccc(-c2nc(Nc3ccncc3)c3ccccc3n2)n1 [GW855857] | 0 | 91.1 | 10 | 8 | 31 | 0 | 0 | 0 | 4 | 10 | 46 | 73 | 77 | 0 | 20 | 12 | 0 | 0 | 0 | 0
Cc1cccc(-c2nc(C)cc(Nc3ccncc3)n2)n1 [GSK257997] | 0 | 23 | 13 | 9 | 15 | 9 | 0 | 0 | 0 | 7 | 0 | 43 | 42 | 13 | 0 | 10 | 2 | 22 | 0 | 9
Cc1cc(-c2ccc3c(c2)CC[C@@H](N[C@@H](C)c2ccccc2)C3)cnc1N.Cl [GW412617] | 6 | 24 | 13 | 0 | 0 | 10 | 0 | 27 | 0 | 21 | 6 | 35 | 12 | 11 | 0 | 8 | 2 | 10 | 13 | 10
COc1cc2ncnc(Nc3ccc4nc(-c5ccccc5)[nH]c4c3)c2cc1OC.Cl [GW282450] | 26 | 59 | 14 | 0 | 12 | 3 | 0 | 3 | 10 | 0 | 0 | 6 | 24 | 15 | 0 | 17 | 5 | 98.4 | 0 | 1
CC(C)(C)c1ccc(C(=O)Nc2cn3cc(Cl)ccc3n2)cc1 | 2 | 27 | 75 | 29 | 2 | 75 | 14 | 1 | 0 | 0 | 19 | 67 | 59 | 0 | 16 | 0 | 0 | 0 | 0 | 20
Cc1cccc(-c2cc(Nc3ccncc3)c3ccccc3n2)n1 [GSK223675] | 0 | 23 | 22 | 0 | 10 | 5 | 0 | 8 | 0 | 0 | 0 | 14 | 50 | 10 | 0 | 17 | 7 | 2 | 0 | 18
Cc1c(O)cccc1Nc1ccnc2ccc(C(F)(F)F)cc12.Cl [GW466413] | 0 | 42 | 22 | 14 | 0 | 38 | 0 | 0 | 0 | 3 | 0 | 0 | 22 | 0 | 0 | 0 | 0 | 0 | 0 | 0
Fc1cc(Cl)ccc1Nc1ccnc2cc(-c3ccc(CN4CCCCC4)o3)ccc12 [GW560116] | 35 | 63 | 11 | 0 | 0 | 27 | 0 | 20 | 0 | 1 | 0 | 7 | 46 | 11 | 0 | 23 | 0 | 94.6 | 0 | 1
Cc1cccc(-c2nc(Nc3ccc4[nH]ncc4c3)c3ccccc3n2)n1 [GW857175] | 0 | 9 | 33 | 14 | 4 | 12 | 33 | 7 | 0 | 0 | 0 | 28 | 28 | 15 | 0 | 18 | 94 | – | 18 | 10
COC(=O)c1c(-c2ccccc2)c2cc(C(=O)O)ccc2c(=O)n1Cc1ccccc1 | 13 | 2 | 0 | 13 | 0 | 0 | 0 | 50 | 8 | 0 | 0 | 7 | 0 | 0 | 0 | 0 | 0 | 0 | 0 | 0
O=C(O)COc1ncnc2cc(-c3ccc4[nH]ncc4c3)sc12 | 1 | 8 | 76 | 43 | 0 | 79 | 0 | 0 | 0 | 0 | 33 | 0 | 0 | 17 | 10 | 34 | 37 | 20 | 14 | 17
Cc1ccc(C(=O)Nc2ccc(Nc3ccnc4cc(-c5ccccn5)ccc34)cc2O)cc1.Cl [GW440146] | 4 | 2 | 13 | 1 | 0 | 23 | 0 | 35 | 34 | 0 | 0 | 7 | 23 | 0 | 0 | 4 | 0 | 0 | 0 | 0
COc1cccc(-c2cc(-c3c[nH]nc3-c3ccccn3)ccn2)c1 [GW680338] | 18 | 7 | 22 | 22 | 0 | 28 | 51 | 0 | 0 | 8 | 31 | 25 | 23 | 1 | 3 | 10 | 4 | 11 | 0 | 0
COc1cccc(NC(=O)NC2CCN(c3ccnc(Nc4ccc(F)cc4)n3)C2)c1 (stereo not drawn) [GSK1379721] | 27 | 23 | 25 | 1 | 21 | 0 | 17 | 14 | 6 | 0 | 0 | 0 | 37 | 9 | 0 | 27 | 0 | 10 | 0 | 10
Cc1ccc(-c2cc(-c3c[nH]nc3-c3ccccn3)ccn2)cc1 [GW684088] | 53 | 26 | 14 | 9 | 0 | 38 | 49 | 14 | 0 | 0 | 21 | 26 | 18 | 10 | 22 | 24 | 0 | 0 | 0 | 11
